Compound activity from PubChem BioAssay.
TEAD-YAP inh: TEAD-YAP interaction inhibition, primary screen, TEAD-YAP interaction inhibitor project, luminescence, HEK-TIYL cells; inhibition, % at 9.12 µM; TEAD-Gal4/YAP UAS-luciferase luminescence; 1.4% of 640,000 active; in the data active means inhibition above about 32%;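 further: 0% = median of test compound wells and 100% = reference inhibitor wells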
MITF inh: MITF inhibitors, primary screen, biochemical, AlphaScreen, human; inhibition, % at 2.6 µM; AlphaScreen MITF homodimerization, bead proximity signal; Microphthalmia-associated transcription factor (Homo sapiens), O75030; AID 1259374, 2018; 0.91% of 650,000 active; in the data active means inhibition above about 50%;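 further: 0% = vehicle wells with protein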
FBW7 activator: FBW7 E3 ligase activators, primary screen, biochemical, AlphaScreen, human | F-box/WD repeat-containing protein 7 (Homo sapiens), Q969H0 | AlphaScreen FBW7–phospho-cyclin E peptide binding, activator screen | normalized activity (activation), % at 26.1 µM | 0.13% of 650,000 active | AID 1259310, 2017; in the data active means normalized activity above about 1.9%;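 further: purified mutant Fbw7 with reduced substrate affinity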
Target sequence (Q969H0 whole entry, looked up): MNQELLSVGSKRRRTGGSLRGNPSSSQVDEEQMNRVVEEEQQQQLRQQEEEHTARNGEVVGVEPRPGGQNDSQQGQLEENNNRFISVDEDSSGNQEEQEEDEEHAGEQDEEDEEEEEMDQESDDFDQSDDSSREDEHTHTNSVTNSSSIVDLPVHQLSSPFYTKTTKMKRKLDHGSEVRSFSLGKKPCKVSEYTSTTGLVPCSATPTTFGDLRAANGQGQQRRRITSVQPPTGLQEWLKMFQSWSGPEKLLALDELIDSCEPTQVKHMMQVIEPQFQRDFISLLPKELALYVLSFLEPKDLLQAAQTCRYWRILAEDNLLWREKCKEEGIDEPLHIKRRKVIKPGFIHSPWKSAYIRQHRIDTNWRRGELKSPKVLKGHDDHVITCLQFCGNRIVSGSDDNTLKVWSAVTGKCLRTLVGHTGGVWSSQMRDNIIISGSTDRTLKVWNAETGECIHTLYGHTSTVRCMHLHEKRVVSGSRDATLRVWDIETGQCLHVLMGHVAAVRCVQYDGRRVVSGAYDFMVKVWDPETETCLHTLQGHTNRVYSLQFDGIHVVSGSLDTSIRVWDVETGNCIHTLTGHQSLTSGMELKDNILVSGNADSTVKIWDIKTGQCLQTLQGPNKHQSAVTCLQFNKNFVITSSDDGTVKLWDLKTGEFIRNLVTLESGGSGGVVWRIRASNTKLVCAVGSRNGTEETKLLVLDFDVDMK
GPR151 ag: activators of human GPR151, primary screen, cell-based, PathHunter beta-arrestin, luminescence | PathHunter beta-arrestin GPR151 cells | G-protein coupled receptor 151 (Homo sapiens), Q8TDV0 | activation, % at 11.2 µM | 1% of 650,000 active | AID 1508602, 2020; in the data active means activation above about 4.9%;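 further: 0% = median of compound wells and 100% = cells with positive control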
GPR151 conf act: GPR151 activators, triplicate retest, confirmation, cell-based, PathHunter beta-arrestin, luminescence. shares compounds with GPR151 ag. GPR151 PathHunter beta-arrestin cells, 90 min; % of EA-reagent control over plate median. activation, % at 11.2 µM. 6,700 tested, under 10 active;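 active means mean percent activation across replicates above the confirmation screen cutoff of 4.91%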
GPR119 counter: GPR119 activators in beta-arrestin cells, counter-screen for GPR151 activator project, cell-based, PathHunter beta-arrestin, luminescence, triplicate; shares compounds with GPR151 ag; 90 min; 0 = compound-well median, 100 = enzyme-acceptor control; activation, % at 11.2 µM; 0.3% of 6,700 active; AID 1508611, 2020;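 active means mean percent activation in the counterscreen above 29.09%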;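 further: counterscreen on off-target GPR119 to flag nonselective hits from the GPR151 activator screen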
An asterisk follows results filed as active; nt = no result given; ! = a repeat was not active. The list is not random: actives were taken first. Their share in the collection is about 3.4%.

SMILES	TEAD-YAP inh	MITF inh	FBW7 activator	GPR151 ag	GPR151 conf act	GPR119 counter
COc1ccc2ccc(=O)oc2c1	5	0	0	5.0*	0	3
CC(NC(=O)CN1CCCCCC1)c1ccc(F)cc1 (stereo unspecified)	5	20	0	1	nt	nt
COc1ccccc1NC(=O)C1CC(=O)OC1(C)C (stereo unspecified)	1	3	1	0	nt	nt
COc1ccc(CNCc2ccc3ccccc3c2)cc1OC	4	34	0	5.1*	1	1
Cc1cc(=O)oc2cc(OCC(=O)OC/C(=N/O)c3ccccc3)ccc12	-8	-4	0	0	nt	nt
N#C/C(=C\c1ccc(-c2ccccc2C(=O)O)o1)C(=O)Nc1ccccc1	-29	-3	0	8.2*	-1	0
O=C(O)c1ccc(-c2nc(-c3ccccc3)c(-c3ccc(C(=O)c4ccccc4)cc3)[nH]2)cc1	1	5	0	0	nt	nt
COc1ccc2[nH]c(=O)c(CN(Cc3cccnc3)C(=O)Nc3ccccc3)cc2c1	17	3	0	-1	nt	nt
Brc1ccc(OCCSc2nc3ccccc3[nH]2)cc1	-9	-13	0	0	nt	nt
CCn1c2ccccc2c2cc(NC(=O)Cn3cnc4c3c(=O)n(C)c(=O)n4C)ccc21	-4	3	0	6.1*	0	-2
COC(=O)CCS(=O)(=O)c1ccc(Oc2ccc(S(=O)(=O)CCC(=O)OC)cc2)cc1	14	1	0	5.7*	1	-3
O=C(CCc1nnc(C2(c3ccc(Cl)cc3)CCC2)o1)NCc1ccccn1	8	13	0	5.1*	0	-6
CCOC(=O)c1ccc(NC(=O)CCC(=O)OCC(=O)c2ccc([N+](=O)[O-])cc2)cc1	3	0	0	7.4*	0	8
CO[C@H]1O[C@@H]2O[C@@]3(C)CC[C@H]4[C@H](C)CC[C@@H]([C@H]1C)[C@@]24OO3	2	9	0	1	nt	nt
COc1cc(OC)c(CN2CCC(CO)(CCOc3ccccc3)CC2)c(OC)c1	11	9	0	5.4*	-1	-12
COc1ccc(-c2nc(NCc3cccc(C(F)(F)F)c3)c3ncn(CCN4CCCC4=O)c3n2)cn1	1	2	0	-3	nt	nt
O=C(NC1CC1)c1cncc(-c2cccs2)c1	-7	18	0	0	nt	nt
O=C(CC1S\C(=N/N=C/C=C/c2ccccc2)NC1=O)Nc1ccccc1F (stereo unspecified)	1	-11	0	7.8*	1	-3
Cc1ccn2cc(-c3ccc([N+](=O)[O-])cc3)nc2c1	-1	11	0	-4	nt	nt
CCOCCCNCc1cc(Br)c(OCC(N)=O)c(OCC)c1	-2	9	0	-1	nt	nt
CC(=O)Nc1ccc(CN2CCC(C3(CCC(C)C)NC(=O)NC3=O)CC2)s1 (stereo unspecified)	3	-5	0	2	nt	nt
Cc1nn(-c2cccc(Cl)c2)c2c1C(c1ccccc1Cl)C(C#N)=C(N)O2 (stereo unspecified)	2	10	0	5.5*	0	3
COc1cc(C2CC(=O)Nc3cc(C)c(C)cc32)cc(OC)c1OC (stereo unspecified)	49*	7	0	13*	1	12
CCNc1nc(NC(C)(C)C)nc(Oc2ccc(=O)[nH]n2)n1	9	-7	0	5.1*	0	-4
c1cc(-n2cnc3c(Nc4ccc5c(c4)OCO5)nc(N4CCC(N5CCOCC5)CC4)nc32)cs1	19	14	0	-1	nt	nt
SMILES	TEAD-YAP inh	MITF inh	FBW7 activator	GPR151 ag	GPR151 conf act	GPR119 counter
CCCCOC(=O)COc1ccc2c(=O)c(Oc3ccc(C(C)(C)C)cc3)coc2c1	4	10	0	3	nt	nt
NC(=O)c1cccc(N)c1	-9	-7	0	6.2*!	0	1
CCc1ccc(NC2=C(Cl)C(=O)N(c3ccccc3OC)C2=O)cc1	21	25	0	3	nt	nt
CCN1CCC(N(Cc2ccc(F)cc2)C(=O)Nc2cc(F)ccc2F)CC1	-1	-5	0	5.1*	0	10
O=[N+]([O-])c1cccc(S(=O)(=O)NCc2ccc(F)cc2)c1	10	4	0	9.0*	1	14
Cc1cc(=O)[nH]c(-n2[nH]c(C)c(Cc3ccccc3)c2=O)n1	2	15	0	-1	nt	nt
CCn1cc(CN2CCC(n3nccc3NC(=O)c3ccc(OC)cc3)CC2)cn1	9	6	0	5.2*	-1	-20
O=C(Nc1nnc(N2CCCC2)s1)Nc1ccc(Br)cc1F	-11	0	0	5.6*	0	-3
COc1ccccc1CC(=O)NCC1COc2ccccc2O1 (stereo unspecified)	-2	13	0	5.7*	0	11
Cc1nnc(SCC(=O)Nc2ccc(Cl)c([N+](=O)[O-])c2)s1	14	-3	0	-1	nt	nt
CC1CN(c2ccc(C(N)=O)cc2[N+](=O)[O-])CC(C)O1 (stereo unspecified)	-9	2	0	-1	nt	nt
O=S(=O)(c1ccc(F)cc1)N(CCCN1CCOCC1)Cc1cccs1	-8	28	0	1	nt	nt
Cc1cccc(NS(=O)(=O)c2cn(C)c(=O)n(C)c2=O)c1	-6	-4	0	5.9*	1	12
COC(=O)c1cc(CNC(=O)C(C)C)cc(NS(=O)(=O)c2ccccc2Cl)c1	-9	-7	0	5.6*	0	17
COc1ccc(CCNC(=O)CCn2c(SCC(=O)Nc3cc(C)on3)nc3ccccc3c2=O)cc1OC	3	8	0	4.9*	-1	-17
COc1cccc(C(C(=O)NC(C)(C)C)N(C(=O)Cn2nnc3ccccc32)C2CC2)c1 (stereo unspecified)	5	16	0	1	nt	nt
CCOC(=O)c1cnc(N/N=C2/CCCc3ccccc32)nc1C	-48	-2	0	-1	nt	nt
COC(=O)CC(NC1CCN(c2ccc(CC(=O)N3CCCC3)cc2)CC1)C(=O)OC (stereo unspecified)	-10	8	0	6.1*	1	23
c1cncc(-c2nc(NCCCn3ccnc3)cc(-c3ccncc3)n2)c1	13	13	-1	-1	nt	nt
COc1ccc(-c2cnc(SCCNC(=O)c3ccc(F)c(F)c3)[nH]2)cc1	-7	17	0	3	nt	nt
O=C1CCCN1CCCNc1cc(N2CCC(N3CCOCC3)CC2)ncn1	7	0	0	8.5*	-1	-14
